# This excerpt belongs to a sample that is enriched for hits.
# Dicer inh: inhibitors of human Dicer processing of pre-microRNA; Q9UPY3; cat-ELCCA pre-miR-21 Dicer processing, chemiluminescence; stronger effect = higher value; hit rate 6% among 47,000; z-score at 25 µM; in the data active means z-score above about 3, passing the limit was not always enough;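 further: plate controls were vehicle for no effect and no enzyme for full effect; higher signal means more uncleaved substrate so more Dicer inhibition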
# Numbers without * were called inactive.
SMILES,Dicer inh
Cc1nc2ccc(NC(=O)c3ccccc3Cl)cc2o1,0.05
COc1ccc(COC(=O)C2=C(C)NC3=C(C(=O)CCC3)C2c2ccc(OC(C)=O)c(OC)c2)cc1 (stereo not given),1.2
CSc1nc(C)nc(Nc2ccc(Cl)cc2Cl)c1C#N,-0.83
CCN1C(=O)C2(/C(=C(/O)c3ccc(Cl)cc3)C(=O)C(=O)N2CCN2CCOCC2)c2ccccc21 (stereo not given),1.2
COc1ccc(NCC(O)Cn2c3ccccc3c3ccccc32)c(OC)c1 (stereo not given),0.29
O=C(c1ccccc1)c1c(CS(=O)(=O)c2ccc(C(F)(F)F)cn2)[nH]n(-c2ccccc2)c1=O,-1.2
CSC(SC)=C(C#N)S(C)(=O)=O,-0.76
O=C(Cc1ccccc1)N(c1ccc2oc(=O)sc2c1)S(=O)(=O)c1ccccc1,5.4*
CCOc1ccccc1C1Nc2ccc(C)cc2-c2cc(C)nn21 (stereo not given),4.1*
Cc1cc2c(cc1C)NC(=O)c1ccccc1C(c1ccccc1)=N2,3.1*
CCCCOC(=O)C1=C(C)NC2=C(C(=O)CC(C)(C)C2)C1c1ccc(Cl)cc1 (stereo not given),4.5
Cc1ccc(-c2nnc(-c3cccs3)o2)cc1,2.9
CCc1cccc(CC)c1NC(=S)NCCCC(=O)O,-0.3
O=c1[nH]c2ccc(OC(F)(F)F)cc2c(O)c1-c1ccccc1,-0.8
Nc1cc(C(F)(F)F)ccc1N1CCCCC1,-0.13
Clc1ccc(OCc2nc3ccccc3s2)cc1,-0.19
O=S(=O)(Nc1nc(SCc2ccc(Cl)cc2)n[nH]1)c1ccc(-c2ccccn2)s1,3.4*
CCOC(=O)c1cnc(Nc2nc(C)c3ccc(C)cc3n2)nc1C,1.7
COc1cccc(C2C(C(=O)OC(C)C)=C(C)NC3=C2C(=O)CC(c2cccs2)C3)c1OC (stereo not given),2.7
CSC1=NC(N)=C(C#N)C2(CCCCC2)C1C(N)=O (stereo not given),0.53
Nc1cc(=O)nc(SCc2ccccc2)n1-c1ccc(F)cc1,1.3
CC1=CCC2C(=O)N(c3ncccn3)C(=O)C2C1 (stereo not given),3.7*
Cc1cc(N=Cc2ccccc2O)no1,4.5*
CC(=O)COc1nc2c(c(-c3ccc(Cl)cc3)c1C#N)CCc1ccccc1-2,3.2*
CC1=C(C(=O)OC2CCCCC2)C(c2ccc(C)o2)C2=C(CC(c3ccccc3)CC2=O)N1 (stereo not given),-0.28
SMILES,Dicer inh
CC1=C(C(=O)OCCOC(C)C)C(c2coc3ccccc3c2=O)C2=C(CC(C)(C)CC2=O)N1 (stereo not given),1.3
Brc1ccc(CSc2nnc([C@@H]3CCCN3)o2)cc1,-1.5
N#C/C(=N\Nc1ccc(F)cc1F)C(=O)C1CC1,0.78
Cc1cc(NC(=O)CCC(=O)O)n(C)n1,0.37
Cn1cc(Br)c(-c2cccc(NS(=O)(=O)c3ccc(Cl)cc3)c2)n1,0.02
O=C(C1=C(O)C(=O)N(CCN2CCOCC2)C1c1ccncc1)c1cccs1 (stereo not given),-2.3
Cc1cc(N=C(N)N=C(N)N)ccc1Br,0.97
O=C(CSc1nc2ccccc2nc1N1CCOCC1)NCc1ccco1,3.4*
CCOC(=O)c1cnc(NNC(=O)c2ccc(C(C)(C)C)cc2)nc1C(F)(F)F,2.2
O=c1nc(-c2ccccc2)c2ccccc2[nH]1,6.6
Cc1c2occ(-c3ccc(F)cc3)c2cc2c1oc(=O)c1ccccc12,4.2*
Cc1ccc(C(=O)CC2(O)C(=O)N(Cc3ccccc3)c3ccc(Cl)cc32)cc1 (stereo not given),0.64
COCCN1CN=C(NS(=O)(=O)c2ccc(C)cc2)NC1,0.48
CCOC(=O)CCC(=O)Nc1sc2c(c1C(=O)OCC)CCCC2,1.5
O=C1C(C2=NC(c3ccccn3)C3C(=O)N(c4ccc(Cl)cc4)C(=O)C23)=C(O)c2ccccc21 (stereo not given),1.1
COC(=O)c1[nH]c2cscc2c(=O)c1C(=O)OC,2.6
Oc1ccccc1C1CCCCC1c1ccccc1 (stereo not given),4.7*
O=C(c1ccc(Cl)cc1)c1cc2cc(Br)cc(Br)c2o1,-0.47
O=C(c1cccnc1Oc1ccccc1)n1ccc(-c2cccs2)n1,-0.57
Cc1ccc2c(c1)N(C)/C(=C/c1sc3ccccc3[n+]1CCO)S2,1.1
N/C(=N\OCc1ccc(Cl)cc1)c1cc(Cl)c(N)c(Cl)c1,0.02
O=C(O)CCSc1nnc2sc3ccccc3n12,0.75
Cc1cccc(Nc2nc3nonc3nc2Nc2ccc(F)cc2)c1C,2.4
CN1CCN(c2nc3c(c(=O)n(C)c(=O)n3C)n2Cc2c(F)cccc2Cl)CC1,0.87
O=C(c1cccs1)n1nccc1/C=C/c1c(Cl)cccc1Cl,0.6
SMILES,Dicer inh
c1ccc(C2CC(c3ccco3)n3ncnc3N2)cc1 (stereo not given),0.17
Cc1ccc(NC(=S)Nc2cccc(C(F)(F)F)c2)c(C)c1,0.27
O=C(O)CSc1nc2c(c(C(F)(F)F)n1)CCc1ccccc1-2,1.8
O=C(COc1ccc(SC(F)(F)F)cc1)NNC(=O)NC(=O)c1ccccc1Cl,1.5
O=C(O)Cc1nc2ccc(Cl)cc2[nH]1,-0.26
O=C1/C(=C\c2ccc(SC3CCCCC3)c([N+](=O)[O-])c2)SC(=S)N1Cc1ccccc1,7.1
COc1cc(C2SCCS2)cc(Br)c1OC(=O)c1cccs1,0.9
O=C1N2CN(CCO)CN3C(=O)N4CN(CCO)CN1C4C23 (stereo not given),-0.36
CCOc1cc(C(F)(F)F)cnc1C(=N)N,0.92
O=C1CCC/C(=N\Nc2ccccc2)C1,-2
Cc1ccc(C2N3CC4(C)CN2CC(C)(C3)C4)cc1 (stereo not given),3*
Cc1[nH]c2ccc(Br)cc2c(=O)c1CN1CCCCC1C (stereo not given),2.5
CCOC(=O)c1c(C)csc1NC(=O)/C(C#N)=C/c1ccc(O)cc1,0.68
COc1ccc(C2/C(=C(\O)c3ccc(C)cc3)C(=O)C(=O)N2CCCN(C)C)cc1 (stereo not given),2.5
CSc1nc(N/C=C2\C(=O)c3sccc3N(C)S2(=O)=O)nc(C2CC2)n1,0.14
O=C1CSc2ccc(C(F)(F)F)cc2N1,-1
CN(C)C(=O)C12CCC(C)(C(=O)C1)C2(C)C (stereo not given),3.1*
Cc1ccc(S(=O)(=O)Nc2ccc3ccccc3n2)cc1,-0.27
CCN(CCS(=O)(=O)c1ccc(Cl)cc1)C(=O)Nc1ccccc1,3.3*
Cc1ccc(-c2nn(-c3ccccc3)cc2C2CC(c3cccs3)=NN2S(C)(=O)=O)cc1 (stereo not given),-1.1
CC(=O)Nc1ccc(C(=O)CSc2n[nH]c(=O)n2-c2ccccc2C(F)(F)F)cc1,0.64
Cn1c(=O)n(C)c2cc(S(=O)(=O)NC3CCCCC3)ccc21,-0.28
CCOC(=O)c1sc(S(=O)(=O)Cc2ccccc2)c2c1CC(C)(C)CC2=O,-0.35
CCOC(=O)c1cc2nc3sccn3c2s1,-0.99
COc1cc(C2N3CC4(C)CN2CC(C)(C3)C4)ccc1O (stereo not given),2.7
O=C1OC(c2ccccc2)=N/C1=C/C=C/c1ccccc1,0.41
CCOC(=O)CSc1nc2cc(Cl)ccc2n1C(C)C,0.31
